Calls of active or inactive are those of the source. How the source made its calls: active means hit-call score of the fitted dose curve at least 0.9, where 1 is the maximum; inactive means score below 0.9.
Experiment: CCTE_Padilla_ZF_Score.General: CCTE's 144 Hour Post-fertilization zebrafish Assay Score for General Malformation, Padilla Lab (AID 2284411)
Protocol: CCTE_Padilla_ZF_Phenotype_Score is a whole embryo, multiplexed assay using zebrafish ova exposed for 144 hours post fertilization on a 96-well plate.CCTE_Padilla_ZF_Score.General is one of one assay component(s) measured or calculated from the CCTE_Padilla_ZF_Phenotype_Score assay. It is designed to make measurements of zebrafish development as detected with brightfield microscopy of developing zebrafish embryos.Data from the assay component CCTE_Padilla_ZF_Score.General was analyzed into 1 assay endpoints. This assay endpoint, CCTE_Padilla_ZF_Score.General, was analyzed in the positive analysis fitting direction relative to DMSO as the negative control and baseline of activity. Using a type of viability reporter, gain-of-signal activity can be used to understand changes in developmentals as they relate to the whole embryo. To generalize the intended target to other relatable targets, this assay endpoint is annotated to the zebrafish development intended target family, where the subfamily is embryonic morphogenesis.
Zebrafish husbandry: Wild type adult zebrafish (Danio rerio; undefined outbred stock obtained from Aquatic Research Organisms, Hampton, NH, 03842) were housed in an AAALAC-approved animal facility at 28C with a 14:10 h light: dark cycle (lights on at 08:30 h). Adult fish (2-3 females per male; density = 15-20 adults per tank) were kept in one of several 9-liter (L) flow-through colony tanks (Aquaneering Inc., San Diego, CA). All adults in a colony tank were placed in a 2 L (static) breeding tank (Aquatic Habitats, Apopka, FL) one hour prior to light onset. Typically, adults from two to three colony tanks were mated on the same day. Two hours after light onset the adults were returned to the colony tank. All embryos were gathered from each breeder tank, pooled, and placed in a 28C water bath for 2 h, followed by two washes with 0.06% bleach (v/v) in 10% Hanks' Balanced Salt Solution (13.7 mM NaCl 0.54 mM KCl, 25 uM Na2HPO4, 130 uM CaCl2 100 um MgSO4 and 420 um NaHCO3,), hereafter referred to as Hanks' solution, for 5 min in order to remove any residual bacteria or fungi. Immediately following washing, the embryos were examined, and healthy embryos were separated from dead or unfertilized eggs and moved into fresh Hanks'. Chemical exposures: Zebrafish embryos were exposed in 96-well plates. Between 6- and 8-hours post fertilization (hpf), healthy embryos (with chorions) were transferred, one embryo per well, into 96 well (0.5 mL) microtiter plates (Cell Culture-Treated, Flat-Bottom Microplate 96 well [Corning Costar, Kennebunk, ME; Cat 09-761-145]) filled with 200 uL of Hanks' solution. A random number generator was used to assign the order in which the rows of embryos were plated in 96 well plates each week. After plating, the embryos were dosed with 0.8 uL of the chemical dosing solution then immediately sealed with AlumaSeal II (Excel Scientific Inc, Victorville, CA) to prevent volatilization of the chemicals, and then placed in a leakproof secondary container. These containers were placed in an incubator maintained on a 14:10 h light: dark cycle at 26C for rearing. On 5 dpf, live larvae were gently moved out of the plate with test chemicals and into a new 96 well mesh plate (Millipore Corp., Bedford, MA) with just the Hanks' solution. Once within the mesh well plate, the animals were rinsed with 400 uL of fresh Hanks' three times, and then the plates were covered with a non-adhesive material (Microseal A, BioRad, Hercules, CA), plate lid added, and then plate sides wrapped in Parafilm (PM992, Bermis Company, Neenah, WI), and returned to the incubator. […]

| Compound | outcome | AC50 |
| --- | --- | --- |
| NCC(F)(F)C(F)(F)C(F)(F)C(F)(F)C(F)(F)C(F)(F)C(F)(F)C(F)(F)F | inactive | – |
| CC(C)CCCC(C)CCO (stereo not given) | inactive | – |
| O=C(Cl)C(F)(F)C(F)(F)C(F)(F)C(F)(F)C(F)(F)C(F)(F)F | – | 76.8 µM (active) |
| O=C(F)C1(F)C(F)(F)C(F)(F)C(F)(F)C(F)(F)C1(F)F | inactive | – |
| OCC(F)(F)C(F)(F)C(F)(F)CO | inactive | – |
| O=C(O)CCC(F)(F)C(F)(F)C(F)(F)F | inactive | – |
| O=C(Cl)C(F)(F)C(F)(F)C(F)(F)C(F)(F)C(F)(F)C(F)(F)C(F)(F)F | inactive | – |
| OCC(F)(F)C(F)(F)C(F)(F)C(F)(F)C(F)(F)C(F)(F)CO | – | 47.7 µM (active) |
| O=C(O)C(F)(F)C(F)(F)C(F)(F)OC(F)(F)F | inactive | – |
| CCN(CCO)S(=O)(=O)C(F)(F)C(F)(F)C(F)(F)C(F)(F)C(F)(F)C(F)(F)C(F)(F)C(F)(F)F | inactive | – |
| OCC(F)(F)C(F)(F)C(F)(F)C(F)(F)C(F)(F)C(F)(F)C(F)(F)C(F)(F)CO | – | 4.17 µM (active) |
| C=C(C)C(=O)OCC(F)(F)C(F)(F)C(F)(F)C(F)F | inactive | – |
| NS(=O)(=O)C(F)(F)C(F)(F)C(F)(F)C(F)(F)C(F)(F)C(F)(F)F | – | 2.27 µM (active) |
| C=CC(=O)OCC(F)(F)C(F)(F)C(F)(F)COC(=O)C=C | inactive | – |
| O=C(O)C(F)(F)C(F)(F)C(F)(F)OC(F)(C(F)(F)F)C(F)(F)F | inactive | – |
| O=C(O)C(F)(F)C(F)(F)C(F)(F)C(=O)O | inactive | – |
| COC(F)(C(F)F)C(F)(F)F (stereo not given) | inactive | – |
| CNS(=O)(=O)C(F)(F)C(F)(F)C(F)(F)C(F)(F)C(F)(F)C(F)(F)C(F)(F)C(F)(F)F | – | 0.737 µM (active) |
| O=S(=O)(OCC(F)(F)F)C(F)(F)C(F)(F)C(F)(F)C(F)(F)F | inactive | – |
| NC(O)(C(F)(F)F)C(F)(F)F | – | 85 µM (active) |

| Compound | outcome | AC50 |
| --- | --- | --- |
| O=C(c1ccccc1)c1ccc(O)cc1O | inactive | – |
| OCCCCC(F)(F)C(F)(F)C(F)(F)C(F)(F)F | – | 21 µM (active) |
| NC(=O)C(F)(F)C(F)(F)C(F)(F)C(F)F | inactive | – |
| O=C(O)CCC(F)(F)C(F)(F)C(F)(F)C(F)(F)C(F)(F)C(F)(F)C(F)(F)F | inactive | – |
| FC(F)(F)C(F)(F)C(F)(F)CC1CO1 (stereo not given) | inactive | – |
| OCC(O)CC(F)(F)C(F)(F)C(F)(F)C(F)(F)F (stereo not given) | inactive | – |
| C[Si](Cl)(Cl)CCC(F)(F)C(F)(F)C(F)(F)C(F)(F)C(F)(F)C(F)(F)F | inactive | – |
| OCC(O)CC(F)(F)C(F)(F)C(F)(F)C(F)(F)C(F)(F)C(F)(F)C(F)(F)C(F)(F)F (stereo not given) | – | 11.8 µM (active) |
| O=S(=O)(O)CCC(F)(F)C(F)(F)C(F)(F)C(F)(F)F | inactive | – |
| O=C(O)C(F)(F)OC(F)(F)C(F)(F)OC(F)(F)C(F)(F)OC(F)(F)F | inactive | – |
| OCCCC(F)(F)C(F)(F)C(F)(F)C(F)(F)C(F)(F)C(F)(F)C(F)(F)C(F)(F)F | inactive | – |
| CN(C(=O)C(F)(F)C(F)(F)C(F)(F)F)[Si](C)(C)C | inactive | – |
| CCN(CC)c1ccc(C=O)cc1 | inactive | – |
| O=S(=O)(O)CCC(F)(F)C(F)(F)C(F)(F)C(F)(F)C(F)(F)C(F)(F)C(F)(F)C(F)(F)F | inactive | – |
| O=C(O)C(F)(F)C(F)(F)C(F)(F)C(F)(F)C(F)(F)C(F)(F)C(F)F | inactive | – |
| NC(=O)C(F)(F)C(F)(F)C(F)(F)C(F)(F)C(F)(F)C(F)(F)C(F)(F)F | inactive | – |
| C=CC(=O)OCCC(F)(F)C(F)(F)C(F)(F)C(F)(F)F | – | 76.7 µM (active) |
| O=S(=O)(Cl)C(F)(F)C(F)(F)C(F)(F)C(F)(F)C(F)(F)C(F)(F)C(F)(F)C(F)(F)F | inactive | – |
| Nc1cc([N+](=O)[O-])cc(Cl)c1O | inactive | – |
| NC(=O)C(F)(F)C(F)(F)C(F)(F)C(F)(F)C(N)=O | inactive | – |

From PubChem BioAssay (EPA / NIEHS)
